# Data reported in PubChem BioAssay (EPA / NIEHS).
# Values joined by “and” are separate entries in the source; they are usually repeats but may differ in a detail not shown here. Equal values may be shown once. Where a structure was tested more than once in an assay, its records may differ in their call. Active and inactive are the calls of the source. The calls were made as follows: active = hit-call score of the fitted dose curve at least 0.9, where 1 is the maximum; inactive = score below 0.9.
# What was measured:
# [1] = read-out: Urokinase-type plasminogen activator receptor (uPAR), PLAUR (gene 5329); experiment: BSK_4H_uPAR: BioMAP Diversity Plus: 4H Assay for Urokinase-type plasminogen activator receptor (uPAR) Biomarker Activity (AID 2283030); settings: primary human endothelial cells (HUVEC); actives raise or lower the signal
# Procedure, shortened: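 HUVEC, 24 h post-dose; uPAR by ELISA; bidirectional fit vs DMSO baseline.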
# [2] = read-out: Vascular endothelial growth factor receptor 2 (Homo sapiens) (UniProt P35968); experiment: BSK_4H_VEGFRII: BioMAP Diversity Plus: 4H Assay for Vascular endothelial growth factor receptor 2 (VEGFR2) Biomarker Activity (AID 2283031); settings: primary human endothelial cells (HUVEC); actives raise or lower the signal;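 as to AC50: cell-surface VEGFR2 protein level quantified by ELISA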
# Procedure, shortened: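 HUVEC (human primary), 4H system; 24 h post-dose; VEGFRII by ELISA; bidirectional curve fit vs DMSO baseline; gain or loss of signal scored.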
# [3] = read-out: Human Leukocyte Antigen - DR isotype (HLADR), HLA-DRA (gene 3122); experiment: BSK_BE3C_HLADR: BioMAP Diversity Plus: BE3C Assay for Human Leukocyte Antigen - DR isotype (HLADR) Biomarker Activity (AID 2283032); settings: primary human bronchial epithelial cells; actives raise or lower the signal
# Procedure, shortened: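 Human primary bronchial epithelial cells in the BE3C system were exposed to chemicals for 24 h, after which HLA-DR levels were quantified by ELISA. Activity was fitted bidirectionally, gain or loss of signal, against DMSO as negative control and baseline.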
# [4] = read-out: Vascular cell adhesion molecule 1 (VCAM1), VCAM1 (gene 7412); experiment: BSK_4H_VCAM1: BioMAP Diversity Plus: 4H Assay for Vascular cell adhesion molecule 1 (VCAM1) Biomarker Activity (AID 2283033); settings: primary human endothelial cells (HUVEC); actives raise or lower the signal;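 as to outcome: cell-surface VCAM-1 protein measured by ELISA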
# Procedure, shortened: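 Primary human umbilical vein endothelial cells were exposed to chemicals for 24 h, after which VCAM-1 was quantified by ELISA. Responses were fitted bidirectionally against DMSO as negative control and activity baseline.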
# [5] = read-out: Interferon-gamma inducible Protein 10 (IP10), CXCL10 (gene 3627); experiment: BSK_BE3C_IP10: BioMAP Diversity Plus: BE3C Assay for Interferon-gamma inducible Protein 10 (IP10) Biomarker Activity (AID 2283034); settings: primary human bronchial epithelial cells; actives raise or lower the signal
# Procedure, shortened: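 Human primary bronchial epithelial cells were exposed to chemicals for 24 hours, after which IP-10 levels were measured by ELISA. Data were fitted bidirectionally against DMSO, which served as the negative control and activity baseline.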
# [6] = read-out: Plasminogen activator inhibitor-1 (PAI1), SERPINE1 (gene 5054); experiment: BSK_BE3C_PAI1: BioMAP Diversity Plus: BE3C Assay for Plasminogen activator inhibitor-1 (PAI1) Biomarker Activity (AID 2283037); settings: primary human bronchial epithelial cells; actives raise or lower the signal
# Procedure, shortened: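 Human primary bronchial epithelial cells were exposed to chemical for 24 h, then PAI-1 was quantified by ELISA. Activity was fitted bidirectionally relative to the DMSO negative control baseline.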
# [7] = read-out: urokinase plasminogen activator (uPA), PLAU (gene 5328); experiment: BSK_BE3C_uPA: BioMAP Diversity Plus: BE3C Assay for urokinase plasminogen activator (uPA) Biomarker Activity (AID 2283038); settings: primary human bronchial epithelial cells; actives raise or lower the signal;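 as to outcome: uPA protein level quantified by ELISA in cell cultures; uPA read one day after compound addition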
# Procedure, shortened: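 ELISA read-out of uPA in human lung primary bronchial epithelial cultures, 24 h post-dosing. Gain or loss of signal fitted bidirectionally relative to DMSO baseline; cytotoxicity checked in parallel cultures via SRB total protein stain.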
# [8] = read-out: Urokinase-type plasminogen activator receptor (uPAR), PLAUR (gene 5329); experiment: BSK_BE3C_uPAR: BioMAP Diversity Plus: BE3C Assay for Urokinase-type plasminogen activator receptor (uPAR) Biomarker Activity (AID 2283039); settings: primary human bronchial epithelial cells; actives raise or lower the signal;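 as to outcome: uPAR protein level measured by ELISA on the cells; cells exposed to compound for one day before measurement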
# Procedure, shortened: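 Primary human bronchial epithelial cells were dosed with chemical and harvested 24 h later; uPAR was quantified by ELISA. Activity was fitted bidirectionally against DMSO as negative control and baseline.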
# [9] = read-out: Interleukin-6 (IL6), IL6 (gene 3569); experiment: BSK_CASM3C_IL6: BioMAP Diversity Plus: CASM3C Assay for Interleukin-6 (IL6) Biomarker Activity for (AID 2283040); settings: primary human coronary artery smooth muscle cells; actives raise or lower the signal
# [10] = read-out: Tissue plasminogen activator (tPA), PLAT (gene 5327); experiment: BSK_BE3C_tPA: BioMAP Diversity Plus: BE3C Assay for Tissue plasminogen activator (tPA) Biomarker Activity (AID 2283041); settings: primary human bronchial epithelial cells; actives raise or lower the signal;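 as to outcome: tPA level quantified by ELISA one day after compound addition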
# Procedure, shortened: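 Human primary bronchial epithelial cells were dosed with chemical and tPA biomarker levels measured by ELISA 24 hours later. Activity was fitted bidirectionally against DMSO as negative control and baseline.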
# [11] = read-out: Interleukin-8 (IL8), CXCL8 (gene 3576); experiment: BSK_CASM3C_IL8: BioMAP Diversity Plus: CASM3C Assay for Interleukin-8 (IL8) Biomarker Activity (AID 2283042); settings: primary human coronary artery smooth muscle cells; actives raise or lower the signal;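 also: IL-8 protein level quantified by ELISA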
# [12] = read-out: Human Leukocyte Antigen - DR isotype (HLADR), HLA-DRA (gene 3122); experiment: BSK_CASM3C_HLADR: BioMAP Diversity Plus: CASM3C Assay for Human Leukocyte Antigen - DR isotype (HLADR) Biomarker Activity (AID 2283043); settings: primary human coronary artery smooth muscle cells; actives raise or lower the signal;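 also: cell-surface HLA-DR protein level quantified by ELISA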
# [13] = read-out: Macrophage colony-stimulating factor (MCSF), CSF1 (gene 1435); experiment: BSK_CASM3C_MCSF: BioMAP Diversity Plus: CASM3C Assay for Macrophage colony-stimulating factor (MCSF) Biomarker Activity (AID 2283044); settings: primary human coronary artery smooth muscle cells; actives raise or lower the signal;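 also: M-CSF protein amount quantified by ELISA after 24 h exposure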
# [14] = read-out: Low-density lipoprotein receptor (LDLR), LDLR (gene 3949); experiment: BSK_CASM3C_LDLR: BioMAP Diversity Plus: CASM3C Assay for Low-density lipoprotein receptor (LDLR) Biomarker Activity (AID 2283045); settings: primary human coronary artery smooth muscle cells; actives raise or lower the signal;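 also: LDLR protein level on the cell surface quantified by ELISA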
# [15] = read-out: Monocyte Chemoattractant Protein-1 (MCP1), CCL2 (gene 6347); experiment: BSK_CASM3C_MCP1: BioMAP Diversity Plus: CASM3C Assay for Monocyte Chemoattractant Protein-1 (MCP1) Biomarker Activity (AID 2283046); settings: primary human coronary artery smooth muscle cells; actives raise or lower the signal;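 also: MCP-1 level quantified by ELISA 24 h after dosing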
# [16] = BSK_CASM3C_Proliferation: Cell Proliferation Assessment in the BioMAP Diversity Plus: CASM3C Assay (AID 2283047); settings: primary human coronary artery smooth muscle cells;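 also: sulforhodamine B total protein stain as relative cell number at 560 nm; sub-confluent cells exposed 48 h before staining; fitted both ways against DMSO so gain or loss of cell number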
# [17] = read-out: Monokine induced gamma interferon (MIG), CXCL9 (gene 4283); experiment: BSK_CASM3C_MIG: BioMAP Diversity Plus: CASM3C Assay for Monokine induced gamma interferon (MIG) Biomarker Activity (AID 2283048); settings: primary human coronary artery smooth muscle cells; actives raise or lower the signal;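 also: MIG protein level measured by ELISA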
# [18] = read-out: serum amyloid A (SAA), SAA1 (gene 6288); experiment: BSK_CASM3C_SAA: BioMAP Diversity Plus: CASM3C Assay for serum amyloid A (SAA) Biomarker Activity (AID 2283049); settings: primary human coronary artery smooth muscle cells; actives raise or lower the signal;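 also: SAA protein level quantified by ELISA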
# [19] = read-out: Monokine induced gamma interferon (MIG), CXCL9 (gene 4283); experiment: BSK_BE3C_MIG: BioMAP Diversity Plus: BE3C Assay for Monokine induced gamma interferon (MIG) Biomarker Activity (AID 2283035); settings: primary human bronchial epithelial cells; actives raise or lower the signal;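 also: MIG protein measured by ELISA in BE3C cultures after 24 h of dosing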
# Procedure, shortened: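 ELISA read-out of MIG in human lung bronchial epithelial primary cultures, 24 h post-dosing. Bidirectional curve fit vs DMSO baseline.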
smiles,measurement,setting,value
Oc1c(Cl)c(Cl)c(Cl)c(Cl)c1Cl,AC50,[1],5.58 µM (active) and 9.79 µM (active)
same,AC50,[2],11.6 µM (active)
same,outcome,[2],inactive
same,AC50,[3],8.2 µM (active) and 20.6 µM (active)
same,AC50,[4],10.2 µM (active) and 21.5 µM (active)
same,AC50,[5],5.02 µM (active) and 5.67 µM (active)
same,AC50,[6],1.18 µM (active) and 10.5 µM (active)
same,AC50,[7],4.12 µM (active) and 14.7 µM (active)
same,AC50,[8],7.14 µM (active) and 24.6 µM (active)
same,outcome,[9],inactive
same,AC50,[10],2.56 µM (active) and 7.59 µM (active)
same,AC50,[11],2.09 µM (active)
same,outcome,[11],inactive
same,AC50,[12],20 µM (active)
same,outcome,[12],inactive
same,outcome,[13],inactive
same,outcome,[14],inactive
same,outcome,[15],inactive
same,AC50,[16],26.7 µM (active)
same,outcome,[16],inactive
same,outcome,[17],inactive
same,outcome,[18],inactive
Oc1ccc(Cl)cc1Cl,outcome,[1],inactive
same,outcome,[2],inactive
same,outcome,[3],inactive
same,outcome,[4],inactive
same,outcome,[5],inactive
same,outcome,[19],inactive
same,outcome,[6],inactive
same,outcome,[7],inactive
same,outcome,[8],inactive
same,outcome,[9],inactive
same,outcome,[10],inactive
same,outcome,[11],inactive
same,outcome,[12],inactive
same,outcome,[13],inactive
same,outcome,[14],inactive
same,outcome,[15],inactive
same,outcome,[16],inactive
same,outcome,[17],inactive
same,outcome,[18],inactive
NS(=O)(=O)C(F)(F)C(F)(F)C(F)(F)C(F)(F)C(F)(F)C(F)(F)C(F)(F)C(F)(F)F,AC50,[1],29.3 µM (active) and 43.7 µM (active) and 45.6 µM (active)
same,AC50,[2],28.5 µM (active) and 30 µM (active)
same,outcome,[2],inactive
same,AC50,[3],5.61 µM (active) and 37.8 µM (active) and 37.6 µM (active)
same,AC50,[4],32.1 µM (active) and 50.1 µM (active) and 46 µM (active)
same,AC50,[5],10.2 µM (active) and 27 µM (active) and 23.1 µM (active)
same,AC50,[6],10.4 µM (active) and 17.1 µM (active) and 15.5 µM (active)
same,AC50,[7],47.3 µM (active) and 55.1 µM (active)
same,outcome,[7],inactive
same,AC50,[8],51.1 µM (active) and 54.9 µM (active)
same,outcome,[8],inactive
same,outcome,[9],inactive
same,AC50,[10],45.5 µM (active) and 37 µM (active)
same,outcome,[10],inactive
same,outcome,[11],inactive
same,AC50,[12],26.2 µM (active) and 46.2 µM (active)
same,outcome,[12],inactive
same,AC50,[13],31.3 µM (active) and 49 µM (active)
same,outcome,[13],inactive
same,AC50,[14],44.3 µM (active)
same,outcome,[14],inactive
same,AC50,[15],30 µM (active)
same,outcome,[15],inactive
same,AC50,[16],54.4 µM (active) and 50.9 µM (active)
same,outcome,[16],inactive
same,AC50,[17],39.8 µM (active)
same,outcome,[17],inactive
same,AC50,[18],46.8 µM (active)
same,outcome,[18],inactive
ClC1=C(Cl)[C@]2(Cl)[C@@H]3[C@@H](Cl)[C@H]4O[C@H]4[C@@H]3C1(Cl)C2(Cl)Cl,outcome,[1],inactive
same,outcome,[2],inactive
same,outcome,[3],inactive
same,outcome,[4],inactive
same,outcome,[5],inactive
same,outcome,[19],inactive
same,outcome,[6],inactive
same,outcome,[7],inactive
same,outcome,[8],inactive
same,outcome,[9],inactive
same,outcome,[10],inactive
same,outcome,[11],inactive
same,outcome,[12],inactive
same,outcome,[13],inactive
same,outcome,[14],inactive
same,outcome,[15],inactive
same,AC50,[16],12.3 µM (active)
same,outcome,[17],inactive
same,outcome,[18],inactive
